# Assay outcomes: PubChem BioAssay, National Center for Advancing Translational Sciences (NCATS)
# WRN helicase inh – blocks human WRN helicase; Q14191; WRN helicase unwinding, fluorescent forked duplex, kinetic; Potency, µM (titrated, usually from 114 µM), inactives show at the highest dose activity change, negative = inhibition, most hits filed as inhibitors; 0.46% of 360,000 active; note: potency is the fitted concentration of half-maximal effect; nearly all actives have a fitted effect of over 55% in size
# Target sequence (Q14191 whole entry, looked up): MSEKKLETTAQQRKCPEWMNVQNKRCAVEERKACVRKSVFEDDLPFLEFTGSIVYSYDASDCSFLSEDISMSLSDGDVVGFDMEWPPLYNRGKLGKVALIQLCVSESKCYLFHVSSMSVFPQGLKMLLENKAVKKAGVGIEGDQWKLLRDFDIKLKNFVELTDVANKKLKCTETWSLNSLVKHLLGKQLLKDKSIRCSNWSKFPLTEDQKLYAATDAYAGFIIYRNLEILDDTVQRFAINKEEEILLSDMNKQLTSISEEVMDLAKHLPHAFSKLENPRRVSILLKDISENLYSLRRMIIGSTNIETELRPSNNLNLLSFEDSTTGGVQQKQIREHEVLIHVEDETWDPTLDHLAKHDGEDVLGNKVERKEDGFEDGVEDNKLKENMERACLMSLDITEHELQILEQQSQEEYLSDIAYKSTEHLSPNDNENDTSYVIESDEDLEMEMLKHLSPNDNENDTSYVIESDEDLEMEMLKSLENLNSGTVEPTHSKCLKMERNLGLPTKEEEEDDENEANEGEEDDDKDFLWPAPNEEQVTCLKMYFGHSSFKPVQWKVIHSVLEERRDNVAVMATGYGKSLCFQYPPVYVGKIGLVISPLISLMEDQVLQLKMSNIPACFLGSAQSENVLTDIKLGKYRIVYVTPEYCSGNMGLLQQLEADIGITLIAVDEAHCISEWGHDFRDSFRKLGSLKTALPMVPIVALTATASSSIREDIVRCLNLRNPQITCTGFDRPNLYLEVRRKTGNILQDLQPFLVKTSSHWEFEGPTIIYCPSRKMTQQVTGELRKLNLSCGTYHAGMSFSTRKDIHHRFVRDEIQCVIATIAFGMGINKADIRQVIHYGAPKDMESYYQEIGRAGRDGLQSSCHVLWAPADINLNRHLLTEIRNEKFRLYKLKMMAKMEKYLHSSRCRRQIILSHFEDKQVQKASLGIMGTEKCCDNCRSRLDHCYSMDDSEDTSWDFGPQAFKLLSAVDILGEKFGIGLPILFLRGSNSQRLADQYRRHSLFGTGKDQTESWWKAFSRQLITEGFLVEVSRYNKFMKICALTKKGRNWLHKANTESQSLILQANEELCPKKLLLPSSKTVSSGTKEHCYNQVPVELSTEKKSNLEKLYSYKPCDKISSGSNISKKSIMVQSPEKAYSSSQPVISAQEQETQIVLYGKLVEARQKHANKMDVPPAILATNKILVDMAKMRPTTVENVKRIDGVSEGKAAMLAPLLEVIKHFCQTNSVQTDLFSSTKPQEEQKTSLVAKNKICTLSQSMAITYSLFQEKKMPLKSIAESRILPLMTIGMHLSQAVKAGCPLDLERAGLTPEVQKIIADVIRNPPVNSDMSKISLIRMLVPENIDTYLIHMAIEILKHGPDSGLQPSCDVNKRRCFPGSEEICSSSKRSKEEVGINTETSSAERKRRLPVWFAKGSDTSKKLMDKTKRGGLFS
#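 Fluorescence dequenching readout, ex 525 nm/em 598 nm, kinetic mode: forked duplex DNA (100 nM final) with adjacent fluorophore and quencher unwound by WRN (20 nM final) with 2 mM ATP. Compound preincubation 15 min, room temperature.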
# PLK1 PBD inh – blocks phosphopeptide binding to human PLK1 polo-box domain; P53350; Plk1 PBD binding of FITC phosphopeptide, fluorescence polarization; Potency, µM, for the others: max response, negative = inhibition, usual class: inhibitors; 2.8% of 360,000 active; AID 720504; note: potency is the fitted concentration of half-maximal effect; series mostly up to about 57 µM; nearly all actives have a fitted effect of over 65% in size
# USP2a block – USP2a (human) protease inhibition; 0.01% of 330,000 active; AID 463254; Potency, µM (top dose mostly 38.3 µM), inactives show at the top dose activity change, negative = inhibition, actives largely listed as inhibitors; USP2 core, Ub-CHOP2 coupled fluorogenic reporter, 485/531; O75604;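 note: potency is the fitted concentration of half-maximal effect; plate controls were DMSO wells for no effect and full inhibition by NEM control for full effect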
#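 Deubiquitinase activity read as fluorescence (485/531 nm) after Ub-CHOP2 cleavage activates the enterokinase reporter on its substrate; USP2 core 10nM, Ub-CHOP2 and substrate 25nM each, 30min compound preincubation then 60min RT; data normalized to NEM, curves fitted.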
# PI5P4K alpha inh – inhibitors of human PI5P4K alpha; 1.2% of 330,000 active; max response, %; PI5P4Kalpha enzyme, ADP-Glo luminescence, 60 min; hits give low values; AID 652105; active = max response of -50% or lower; inconclusive = between -30% and -50%; inactive = -30% or higher; note: value at the top dose of about 77 µM
#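 qHTS, 1536-well: enzyme/substrate mix, compound by pin tool, 5 microM ATP final; RT 60 min; ADP-Glo reagents 1 (45 min) then 2 (30 min); luminescence.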
# USP1-UAF1 inh – USP1/UAF1 (human) deubiquitinase inhibition; O94782; 0.23% of 390,000 active; recombinant USP1/UAF1, Ub-Rhodamine cleavage fluorescence; AID 743255; Potency, µM (titrated, usually from 57.1 µM), without a hit: at the top dose activity change, negative = inhibition, hits mostly inhibitors; note: potency is the fitted concentration of half-maximal effect; nearly all actives have a fitted effect of over 60% in size
#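 Step one: compound is pinned into 1nM USP1/UAF1 in HEPES pH 7.8 buffer with TCEP. Step two: 15 min room-temperature incubation. Step three: Ub-Rho (150nM final) starts cleavage, tracked by fluorescence over six one-minute reads.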
# * marks the source's active call; other numbers are inactive results; ? = inconclusive; nt = no result given; [ ] = another dose, or the depositor's remark. A selection: hits, their analogues and other compounds. The true share with any hit is near 3.3%. Unless noted, calls come from the whole dose curve; as a rule, active = well fitted curve in the direction sought with a large enough effect; inconclusive = small, poorly fitted or top-dose-only effect, or another doubt; inactive = no such curve, though single readings can be large; an effect the other way counts as inactive or inconclusive. Unless noted, % is set by controls: 0 for no effect and ±100 for the full control effect.
SMILES,WRN helicase inh,PLK1 PBD inh,USP2a block,PI5P4K alpha inh,USP1-UAF1 inh
COc1ccc(C(C(=O)NC2CCCC2)N2CCc3ccccc32)cc1 (stereo unspecified),3%,-4%,1%,0,-25%
CC1CN(C(=O)N2CCC(C(=O)NCCCc3ccccc3)CC2)c2ccccc2O1 (stereo unspecified),nt,nt,nt,nt,-22%
CCCCn1c(N)c(N(CCC(C)C)C(=O)C2CC(=O)N(c3ccc4c(c3)OCCO4)C2)c(=O)[nH]c1=O (stereo unspecified),-3%,12µM*,3%,6,-22%
Cc1ccccc1NC1=C/C(=N\S(=O)(=O)c2cccs2)c2ccccc2C1=O,-12%[57.1 µM],19µM*,0%,-14,2.2µM*
Cc1cc(Br)ccc1NC(=O)CSc1c2c(nc3ccccc13)CCC2,nt,nt,nt,nt,-5%
CCCCc1ncc(CN2CCC(n3nccc3NC(=O)c3ccccc3OC)CC2)[nH]1,4%,24µM*,2%,-19,-28%
N#Cc1c(-c2ccccc2)nc(SCC(=O)N2c3ccccc3Sc3ccccc32)[nH]c1=O,?,19µM*,-10%,-22,32µM*
CC(C)S(=O)(=O)c1nsc2nc(=O)c(/C=C3\C=Nc4ccccc43)c(N)n12,-11%[11.6 µM],-23%,3%,-79*,?
Nc1nc(Sc2c([N+](=O)[O-])cc(C(F)(F)F)cc2[N+](=O)[O-])n[nH]1,-19%,2.4µM*,-6%,-7,-17%
CCOC(=O)COc1ccc2ccccc2c1/C=C/[N+](=O)[O-],?,6µM*,4%,4,-24%
Nc1c(C=C2C=CC(=O)C=C2)c(=O)nc2snc(SCc3ccccc3)n12,-7%,21µM*,-3%,-51*,-7%
COc1cc(/C=C/C(=O)OCC(=O)Nc2cc(S(=O)(=O)N3CCCCC3)ccc2C)ccc1O,-15%,-10%,-1%,-13,-2%
CC(C)(C)c1ccc(C(=O)Nc2sc3c(c2C#N)CCC(C(C)(C)C)C3)cc1 (stereo unspecified),nt,nt,nt,nt,-26%
CCCCC1C(=O)N(c2ccccc2)N(c2ccc(O)cc2)C1=O (stereo unspecified),10%,24µM*,1%,?,?
O=C(CNS(=O)(=O)c1ccc(Br)cc1Cl)OCC(=O)c1ccc[nH]1,-30%,-10%,2%,2,-20%
COc1ccc(Nc2nc(C)nc3c2nnn3Cc2ccccc2)cc1OC,5%,3%,0%,0,-12%
CCSC1=C(C#N)C2(CCCC2)C(C#N)=C(N)N1,?,3µM*,0%,-57*,-9%
O=C(O)C1Nc2c(O)cc(Cl)c([N+](=O)[O-])c2C2C=CCC12 (stereo unspecified),5µM*,3µM*,?,-85*,?
Cn1c(-c2c(N)n(CCc3ccccc3)c3nc4ccccc4nc23)nc2ccccc21,-14%,-5%,-13%,nt,28µM*
[N-]=[N+]=CC(=O)c1ccnc(C(=O)C=[N+]=[N-])c1,-3%,27µM*,2%,-16,-19%
CCOc1ccc(Nc2oc(/C=C/c3cc(OC)c(OC)c(OC)c3)nc2C#N)cc1,nt,nt,nt,nt,-21%
Cc1ccc2oc(C(=O)N3CCN(c4cccc(C)n4)CC3)c(C)c2c1,-4%,27µM*,-5%,-6,-16%
Cc1cccc(NC(=O)c2sc3nc(-c4ccccc4)cn3c2C)c1C,nt,nt,nt,nt,-7%
COc1ccc(CCNC(=O)c2csc3c2CCCCC3)c(OC)c1,nt,nt,nt,nt,0%
COc1ccc(CNC(=O)c2cc(-c3cccs3)nc3ccccc23)c(OC)c1,nt,nt,nt,nt,-12%
SMILES,WRN helicase inh,PLK1 PBD inh,USP2a block,PI5P4K alpha inh,USP1-UAF1 inh
O=C(NC(=S)Nc1cc(S(=O)(=O)N2CCOCC2)ccc1O)c1ccco1,-6%,12µM*,0%,-8,-13%
CCOc1ccc(OCCn2c(=S)[nH]c3ccccc32)cc1,-14%,13µM*,5%,-6,-1%
O=C(N/N=C/c1ccc(-c2cccc([N+](=O)[O-])c2)o1)c1ccc([N+](=O)[O-])cc1,2%,-15%,0%,-9,3%
CC(C)c1nc2sc3c(=O)[nH]c(=S)[nH]c3c2c2c1CCC2,nt,nt,0%,nt,nt
Oc1ccc(Cl)cc1-c1cc(-c2ccco2)[nH]n1,?,5.3µM*,2%,?,?
O=c1c(C(c2ccc(Br)cc2)c2c(O)nc3n(c2=O)CCCS3)c(O)nc2n1CCCS2,-20%,?,1%,-3,-9%
O=C(Nc1nncs1)c1cccc(S(=O)(=O)N2CCc3ccccc32)c1,-8%[57.1 µM],3.4µM*,4%,?,-14%
Cc1cc(C)c2[nH]c(=O)c(CN(Cc3ccco3)C(=O)c3cccs3)cc2c1,nt,nt,-3%,nt,nt
CCn1nc(C)c(CNC(=O)c2cc(COc3cncc(Cl)c3)on2)c1C,2%,24µM*,7%,?,-28%
O=C(NC1CC(=O)N(c2ccc(F)cc2)C1)c1cc2ccccc2o1 (stereo unspecified),nt,nt,nt,nt,-25%
Cc1cc(Br)ccc1NC(=O)C1(S(=O)(=O)c2ccc(Cl)cc2)CC1,nt,nt,nt,nt,-15%
COCC(=O)OC1CCn2c1nc1c2C(=O)C(C)=C(NC(C)=O)C1=O (stereo unspecified),-24%,-21%,nt,-4,4.5µM*
O=C(OCC(=O)N1CCN(C(=O)c2ccco2)CC1)c1cc(-c2ccc(Cl)c(Cl)c2Cl)nc2ccccc12,?,-17%,2%,-3,?
O=C1NC(=S)/C(=C\c2ccc(-c3ccccc3Cl)o2)S1,50µM*,13µM*,2%,-69*,-26%
CCCC(=O)N1CCCC(c2nc(-c3cccs3)no2)C1 (stereo unspecified),5%,30µM*,2%,1,-6%
O=C1C2C3C=CC(C3)C2C(=O)N1/N=C/c1ccc(-c2ccccc2[N+](=O)[O-])o1 (stereo unspecified),-26%[57.1 µM],-15%,0%,-21,-2%
O=c1[nH]c2cc3c(cc2cc1CN(Cc1cccnc1)Cc1nnnn1Cc1ccco1)OCCO3,56µM*,-21%,3%,nt,-1%
COC(=O)C1CCN(C(c2ccccc2Cl)c2sc3nc(-c4ccco4)nn3c2O)CC1 (stereo unspecified),nt,nt,nt,nt,3%
COc1ccc([N+](=O)[O-])cc1N(CC(=O)N1CCN(Cc2ccccc2)CC1)S(C)(=O)=O,-5%,12µM*,1%,-1,-1%
Cc1ccc(S(=O)(=O)CCC(=O)Nc2nnc(-c3ccc(F)cc3)o2)cc1,-3%,-12%,0%,7,-5%
O=c1[nH]c2ccccc2nc1Cc1ccccc1,2%,-15%,1%,1,-26%
COc1ccc(C2CC(=O)Nc3c2c(C)nn3-c2nncc(-c3ccc(C)cc3)n2)c(OC)c1OC (stereo unspecified),nt,nt,nt,nt,-7%
CCCn1c2ccccc2c2cnn(CC(=O)N3CCC(C)CC3)c(=O)c21,nt,nt,nt,nt,-5%
COc1ccc(-n2c(/C=C/c3cccc4ccccc34)nc3ccccc3c2=O)cc1Cl,nt,nt,nt,nt,-16%
COc1ccc(-n2c(/C=C/c3cccc(C(F)(F)F)c3)nc3ccccc3c2=O)cc1Cl,nt,nt,nt,nt,-19%
CC(Nc1ccc(Br)cn1)c1cc(Cl)ccc1O (stereo unspecified),-7%,27µM*,3%,5,-3%
CCNC(=O)/C(C#N)=C/c1c(N2CCN(c3ccc(OC)cc3)CC2)nc2c(C)cccn2c1=O,?,24µM*,1%,-28,-20%
C/C(=C\c1ccc(C(=O)O)cc1)c1ccc2c(c1)C(C)(C)CCC2(C)C,1%,27µM*,1%,32,-14%
